Activity calls are given as the source filed them. The rule behind the calls is not given here. Numbered stars: 1 amine (or outer) side, 2 acyl side, 3 side chain; on linkers, the order of the positions; unused ones are H or OH. Bridge positions count the residues as written; N and C are the ends. Square brackets hold non-standard residues; d marks the D form. Peptide text beside a SMILES is read from it. I, II: the chains in the order shown. ξ: configuration not given here. Actinocin(9to1) = Cc1c2oc3c(C)ccc(C(=O)[*:1])c3nc-2c(C(=O)[*:2])c(N)c1=O; ξNMeV = CNC(C(=O)O)C(C)C; ξV = CC(C)C(N)C(=O)O; Sar = CNCC(=O)O
Potency is the fitted concentration of half-maximal effect.

A short description of the first assay: Immunotoxin (HA22) sensitization/mitigation study. Vehicle arm (PBS) (AID 1159510). To be noted: cancer cells viability with PBS vehicle (HA22 study); series mostly up to 46.1 µM.
Regarding `O=C(OCC#CCSc1nnc(-c2ccc3ccccc3c2)o1)c1cc2ccccc2s1`, the Potency result was “inactive”.

`CCCCN1CCC(CNC(=O)c2c3n(c4ccccc24)CCCO3)CC1`: the Potency result was “inactive”.

Regarding `Cc1cn(-c2cc(NC(=O)c3ccc(C)c(Nc4nccc(-c5cccnc5)n4)c3)cc(C(F)(F)F)c2)cn1`, the Potency is 14800 nM (active).

As to `CCN(CC)CCOc1ccc(Nc2ncc3cc(-c4c(Cl)cccc4Cl)c(=O)n(C)c3n2)cc1`, the Potency is 1180 nM (active).

In the case of `CCOC(=O)[C@@H](N)CCC(=O)N[C@@H](CSCc1ccccc1)C(=O)N[C@@H](C(=O)OCC)c1ccccc1`, the Potency was 23500 nM (active).

With `CCOc1ccc(Nc2nc(-c3c(C)nc4ccccn34)cs2)cc1`, the Potency was 10.5 nM (active).

As for `Nc1ccc(-c2ccc3ncc4ccc(=O)n(-c5cccc(C(F)(F)F)c5)c4c3c2)cn1`, the Potency was 18.7 nM (active).

Regarding `CC(C)c1ccc(Cn2ccc3c4c(N)nc(NC5CC5)nc4ccc32)cc1`, the Potency is 3320 nM (active).

A further assay is described as follows: Immunotoxin (SS1P) sensitization/mitigation study. Vehicle arm (DMEM) (AID 1159513). To be noted: cell viability with vehicle (DMEM); series mostly up to 46.1 µM.
For the compound `Cc1c2oc3c(C)ccc(C(=O)N[C@@H]4C(=O)NC(C(C)C)C(=O)N5CCC[C@H]5C(=O)N(C)CC(=O)N(C)C(C(C)C)C(=O)O[C@@H]4C)c3nc-2c(C(=O)N[C@@H]2C(=O)NC(C(C)C)C(=O)N3CCC[C@H]3C(=O)N(C)CC(=O)N(C)C(C(C)C)C(=O)O[C@@H]2C)c(N)c1=O` (some centres not stated) (I: T[ξV]P[Sar][ξNMeV] / II: T[ξV]P[Sar][ξNMeV]; ester I:1-I:C, II:1-II:C; linker I:N-II:N via Actinocin(9to1)), the Potency is 3 nM (active).

Turning to `CCc1cc(-c2n[nH]c(C)c2-c2ccc3c(c2)OCCO3)c(O)cc1O`, the Potency is 2640 nM (active).

As to `Cc1cc(Nc2nc(N[C@@H](C)c3ncc(F)cn3)ncc2Cl)n[nH]1`, the Potency entry was “inactive”.

As to `CCC=CC[C@H]1C(=O)CC[C@@H]1CC(=O)OC`, the Potency result is “inactive”.

`CC(C)c1ccccc1Cc1cc(C(=O)Nc2ccc(S(=O)(=O)c3ccccc3C(C)(C)C)cc2)c(O)c(O)c1O`: the Potency was 3720 nM (active).

Turning to `CN1CC[C@@H](c2c(O)cc(O)c3c(=O)cc(-c4ccccc4Cl)oc23)[C@@H](O)C1`, the Potency is 46.9 nM (active).

On to `Nc1ccc(C(=O)c2cc3c(ccc4ccccc43)[nH]2)cc1`, for which the Potency was 1180 nM (active).

With `COc1cc2ncnc(-n3nc(-c4ccccn4)nc3N)c2cc1OC`, the Potency is 4180 nM (active).

`COc1cc2c(cc1OC)CC(=O)N(CCCN(C)C[C@H]1Cc3cc(OC)c(OC)cc31)CC2`: the Potency result was “inactive”.

As for `CO[C@H]1C=CC=C(C)C(=O)NC2=CC(=O)C(NCCN(C)C)=C(C[C@@H](C)C[C@H](OC)[C@@H](O)[C@@H](C)C=C(C)[C@@H]1OC(N)=O)C2=O`, the Potency is 3320 nM (active).

Consider `Fc1cc(-c2cccc3ncc(-c4cnn(C5CCNCC5)c4)nc23)cc(F)c1CN1CCOCC1`, for which the Potency is 23500 nM (active).

Regarding `CC(C)[C@H](CO)Nc1nc(Nc2ccc(C(=O)O)c(Cl)c2)c2ncn(C(C)C)c2n1`, the Potency result is “inactive”.

With `COc1nc(-c2ccc3c(c2)OCO3)n(-c2ccc(NC(=O)CSc3ccccc3)cc2)n1`, the Potency result is “inactive”.

Consider `CNc1nccc(-c2cccnc2Oc2cc(C(=O)Nc3cccc(C(F)(F)F)c3)ccc2C)n1`, for which the Potency is 23500 nM (active).

On to `COc1cccc2cc(-c3nc(C4CCC(C(=O)O)CC4)n4ncnc(N)c34)[nH]c12` (configuration not stated), for which the Potency is 235 nM (active).

For `Cc1ccc(-c2ncn(-c3ccc(Nc4nccc(-c5cccc(N6CCOCC6)c5)n4)cc3)n2)cn1`, the Potency is 23.5 nM (active).

On to `CCOc1ccn(-c2ccc(F)cc2)c(=O)c1C(=O)Nc1ccc(Oc2ccnc(N)c2Cl)c(F)c1`, for which the Potency is 23500 nM (active).

With `CC(NCc1ccc2c(c1)nc(NC(=O)c1ccc(-c3cn[nH]c3)s1)n2CC(C)(C)O)C(C)(C)C` (configuration not stated), the Potency is 41.8 nM (active).

As to `O=C(O)[C@H](Cc1c[nH]c2ccccc12)N1C(=O)c2ccccc2C1=O`, the Potency entry is “inactive”.

As for `NC(=O)c1ccc(-c2nc(-c3ccc4c(c3)OCO4)c(-c3ccccn3)[nH]2)cc1`, the Potency entry was “inactive”.

Regarding `S=C(NCc1ccc2c(c1)OCO2)N1CCN(c2ncnc3c2oc2ccccc23)CC1`, the Potency was 372 nM (active).

As to `CCC1(Cc2ccc(N)cc2)CCC(=O)NC1=O` (configuration not stated), the Potency entry was “inactive”.

In the case of `Cc1cc(-c2ccc(CC(=O)Nc3ccc(-c4cccnc4)cc3)cc2)ccn1`, the Potency is 18700 nM (active).

In the case of `COC(=O)Nc1ccc(-c2nc(N3CCOCC3)c3cnn(C4CCN(C(=O)OC)CC4)c3n2)cc1`, the Potency is 187 nM (active).

Take `CC(=O)OCCN1C(=O)c2c(C)nc3ccc(S(=O)(=O)N4CCOCC4)cc3c2C1=O`: the Potency entry was “inactive”.

Consider `CC(C)c1ccc2c(c1)c(SC(C)(C)C)c(CC(C)(C)C(=O)O)n2Cc1ccc(Cl)cc1`, for which the Potency was 11800 nM (active).

Turning to `CC(C)C[C@@H](C(=O)N[C@H](C(=O)OC1CCCC1)c1ccccc1)[C@H](O)C(=O)NO`, the Potency was 16600 nM (active).

For the compound `OCCC#Cc1nc(-c2ccc(F)cc2)c(-c2ccncc2)n1CCCc1ccccc1`, the Potency is 18700 nM (active).

As to `CC[C@@H](C(=O)O)C1CC[C@H](C)C([C@@H](C)[C@H](O)[C@H](C)C(=O)[C@H](CC)C2O[C@]3(C=C[C@@H](O)[C@]4(CC[C@@](C)(C5CC[C@](O)(CC)[C@H](C)O5)O4)O3)[C@H](C)C[C@@H]2C)O1` (some centres not stated), the Potency is 20900 nM (active).

For `CC[C@@H](C)[C@H](NC(=O)[C@H](CC1CCCCC1)NC(=O)c1ccno1)C(=O)N1CCC2(CCc3ccccc32)CC1`, the Potency is 16600 nM (active).

As to `CC(C)(C(=O)NCC(F)(F)C(F)(F)F)C(=O)N[C@@H]1C(=O)Nc2ccccc2-c2ccccc21`, the Potency result was “inactive”.

Consider `O=C(OCC#CCSc1nnc(-c2ccc3ccccc3c2)o1)c1cc2ccccc2s1`, for which the Potency entry is “inactive”.

Consider `CCCCN1CCC(CNC(=O)c2c3n(c4ccccc24)CCCO3)CC1`, for which the Potency result is “inactive”.

As for `Cc1cn(-c2cc(NC(=O)c3ccc(C)c(Nc4nccc(-c5cccnc5)n4)c3)cc(C(F)(F)F)c2)cn1`, the Potency was 26400 nM (active).

`CCN(CC)CCOc1ccc(Nc2ncc3cc(-c4c(Cl)cccc4Cl)c(=O)n(C)c3n2)cc1`: the Potency was 332 nM (active).

In the case of `CCOC(=O)[C@@H](N)CCC(=O)N[C@@H](CSCc1ccccc1)C(=O)N[C@@H](C(=O)OCC)c1ccccc1`, the Potency result was “inactive”.

Consider `CCOc1ccc(Nc2nc(-c3c(C)nc4ccccn34)cs2)cc1`, for which the Potency is 5.9 nM (active).

On to `Nc1ccc(-c2ccc3ncc4ccc(=O)n(-c5cccc(C(F)(F)F)c5)c4c3c2)cn1`, for which the Potency was 52.6 nM (active).

As for `CC(C)c1ccc(Cn2ccc3c4c(N)nc(NC5CC5)nc4ccc32)cc1`, the Potency was 935 nM (active).

The record behind these values is PubChem BioAssay (NCATS).
